Measured values: PubChem BioAssay AID1508642 (National Center for Advancing Translational Sciences (NCATS), 2021)
In all, about 43,000 compounds went through this assay and about 200 (0.47%) were called active. Another 12% or so got no clear call; they are omitted. The call rests on the fitted dose curve; in most records, active means well fitted cell-killing curve with a large enough effect; inconclusive means small, poorly fitted or top-dose-only effect, or effect the other way; inactive means flat fitted curve, though single readings scatter. The list comes from a sample in which actives are over-represented; it also holds similar structures and randomly drawn compounds. Where a call stands in place of a potency, no number is given.

Experiment: Cell viability qHTS assay in S16 Pmp22-F2sN cells; further: nearly all actives have a fitted effect of over 65% in size
Details: S16 Pmp22-F2sN Schwann cells (luciferase reporters placed in the Pmp22 gene) viability, CellTiter-Glo, 24 h; series mostly up to 57.5 µM
Source text: Assay Provider: Jim Inglese Ph.D. National Center for Advancing Translational Science, National Institutes of Health, Rockville, MD CMT is a heterogeneous group of neurological disorders that affect approximately 1 in 2,500 people. In particular, the most common form of CMT, CMT1A is genetically linked to the duplication of the PMP22 gene which leads to Schwann cell overexpression, thus manifesting itself as a typical case of dose-sensitive diseases. To identify small molecule compounds that can mediate the expression of PMP22 we developed a phenotypic assay screening strategy by utilizing genome editing techniques to construct Schwann cell lines containing novel reporter technology to monitor the transcriptional or translational regulation of PMP22. For high sensitivity we use a bioluminescent reporter system embedded in the 3' UTR of the PMP22 gene (S16(c9) Pmp22-F2sN) to identify compounds that inhibit gene expression. […] We can further discriminate the effect of all transcriptionally active molecules on PMP22 translation or stability with an assay that incorporates a short NLuc peptide (HiBiT) at the C-terminus of expressed PMP22 (S16(f8) PMP22-HiBiT) allowing alpha complementation and luminescence detection of membrane-associated PMP22 protein. These assays were screened against the NCATS Sytravon Library Collection. Miniaturization of these assays to 1536-well plate format for quantitative high throughput screening (qHTS) yielded rich data sets immediately from the qHTS assay (S16(c9) Pmp22-F2sN), when compared with data from a cell viability assay (Cell TiterGlo) to identify compounds that decreased the output signals through cellular toxicity to streamline the selection process of actives for subsequent characterization using the HiBiT assay (S16(f8) PMP22-HiBiT).
Cell viability assay in S16 Pmp22-F2sN cells PROTOCOL TABLE (format as described by Inglese J, Shamu CE and Guy RK. 2007) SEQUENCE No. (e.g., 1, 2, 3, etc.); […] (e.g., Cells, Incubation, Reagent, etc.); VALUE and DESCRIPTION. 1. Cells. Add 500-1,000 cells in 4 uL in growth media (DMEM High Glucose, No Phenol Red media + 10% heat-inactivated FBS + 1% Pen/Strep supplemented media) per well into Greiner 1536-well white/solid bottom high base, TC-treated plates. 2. Compounds. Library compounds and controls added at 23nL per well, transferred by Pin Tool. 3. Incubation. Incubate plates at 37C, 5% CO2, 95% RH for 24 h. 4. Reagent. Add 3uL CellTiter-Glo per well of Greiner 1536-well plates. 5. Incubation. Incubate plates at room temperature for 15 min., protect from light. 6. Detector. FLuc luminescence measured using CCD-based camera (Viewlux). NOTES (numbers refer to Sequence numbers above; values are from representative experiments) 6. Luminescence Read: Clear filter; Exposure = 1 sec, Gain = High, Speed = Slow, Binning = 2X REFERENCES: 1. Inglese J, Shamu CE and Guy RK, Reporting data from high throughput screening of small molecule libraries, Nature Chemical Biology, 2007, 3(8): 438-441. doi.org/10.1038/nchembio0807-438 2. Yasgar A, Shinn P, Jadhav A, Auld DS, Michael S, Zheng W, Austin CP, Inglese J and Simeonov A, Compound Management for Quantitative High-Throughput Screening. J. Assoc. Lab. Auto., 2008, 13: 79-89. doi: 10.1016/j.jala.2007.12.004
Potency means the concentration at half of the fitted maximal effect.

Structure (SMILES) | Potency
CCN(CCCNC(=O)c1cc2cc3cc(OC)ccc3nc2s1)c1ccccc1 | inactive
COc1ccc(S(=O)(=O)c2c(Nc3ccc(C)cc3)sc(C(=O)c3ccc(C)cc3)c2N)cc1 | inactive
CCCNC(=O)C1CCC(Cn2c(=O)c3sccc3n(Cc3ccccc3F)c2=O)CC1 (stereo not given) | inactive
Cc1cc(C)c2oc(C(=O)Nc3ccc(S(=O)(=O)N4CCCCCC4)cc3)cc(=O)c2c1 | inactive
Cc1cc(C)cc(-n2ccnc2SCC(=O)Nc2nc3ccccc3s2)c1 | inactive
COc1ccc(C(F)(F)F)cc1NC(=O)c1sc2nc(-c3cccs3)ccc2c1N | inactive
CCC(Sc1nc2n[nH]c(C)c2c(=N)n1-c1ccccc1Cl)C(=O)N(CC)CC (stereo not given) | inactive
CCN1CCN(c2ncc3c(n2)CC(c2ccccc2O)CC3=O)CC1 (stereo not given) | inactive
Cc1ccc(-c2cc(-c3coc4ccccc4c3=O)c3c(n2)-c2cc(Cl)ccc2OC3)cc1 | inactive
Cc1c2cnn(-c3ccccc3)c(=O)c2c(C)n1C(C)C(=O)Nc1ccc(Br)cc1F (stereo not given) | inactive
CCCN(CCC)CCNC(=O)c1ccc2c(c1)NC(=O)C(CS(=O)(=O)Cc1cccc(Br)c1)N2 (stereo not given) | inactive
Cc1ccc(OCC(=O)Nc2ccc(Cl)c(-c3nc4ccccc4[nH]3)c2)cc1C | inactive
O=C(CCC1N=C2c3ccccc3N=C(SCc3ccccc3F)N2C1=O)NCCc1ccccc1 (stereo not given) | inactive
CN(C)c1ccc(C(CNS(=O)(=O)c2cc(F)ccc2F)N2CCOCC2)cc1 (stereo not given) | inactive
Cc1ccc(Cn2c(=O)n(Cc3nc(-c4ccccc4)no3)c(=O)c3cc4c(cc32)OCO4)cc1 | inactive
CCc1nc2cccnc2n1-c1ccc(CC(=O)Nc2c(C)cccc2C)cc1 | inactive
O=C(Nc1ccc(Br)cc1)c1cc2nc(-c3ccccc3)cc(-c3ccccc3)n2n1 | inactive
O=C(NCCc1ccccc1)c1cnc2sc(N3CCCC3)nn2c1=O | inactive
CCOc1ccc(OCC)c(NC(=O)CN(c2ccc(C)cc2)S(=O)(=O)c2c(C)n[nH]c2C)c1 | inactive
COc1cc(C(=O)N(Cc2ccc(C(C)C)cc2)C2CCS(=O)(=O)C2)cc(OC)c1OC (stereo not given) | inactive
Cc1ccc2c(=O)c(C(=O)c3cccc(Cl)c3)cn(CC(=O)NCc3ccccc3)c2n1 | 10 µM (active)
CCOc1ccccc1NC(=O)Cn1c2ncccc2c(=O)n1-c1ccc(C)c(C)c1 | inactive
CCC(CC)C(=O)N1CCc2cc(OC)c(OC)cc2C1COc1ccc(F)cc1 (stereo not given) | inactive
COc1ccc(CCC(=O)NCc2ccc3c(c2)CCN3C(=O)c2ccc(F)cc2)cc1 | inactive
Cc1onc(-c2ccc(F)cc2F)c1C(=O)Nc1cccc(C(F)(F)F)c1 | inactive
CC1CCN(C(=O)Cn2c(=O)n(-c3ccc(Cl)cc3)c(=O)c3c4c(sc32)CCC4)CC1 | inactive
CCN(CC)S(=O)(=O)c1ccc2c(c1)N(CC(=O)NCc1ccccc1)C(=O)CS2 | inactive
COc1ccccc1CNc1ccc(-c2nc(-c3ccccc3C)no2)cc1[N+](=O)[O-] | inactive

Structure (SMILES) | Potency
O=C(/C=C/c1cn(CC(O)CN2CCc3ccccc32)c2ccccc12)c1ccc(Br)cc1 (stereo not given) | inactive
O=C(NCc1ccc(F)cc1)c1ccc(Cn2c(SCc3ccc(F)cc3)nc3cccnc32)cc1 | inactive
CCOc1ccc(C(=O)c2cn(Cc3ccccc3OC)c3ccc(F)cc3c2=O)cc1 | inactive
COc1ccccc1CNC(=O)NCc1noc2ccc(C)cc12 | inactive
O=C(NC1CC(=O)N(c2ccc(F)cc2)C1)C1CCCCC1 (stereo not given) | inactive
COc1cccc(N2CCN(S(=O)(=O)c3cc(Br)cc4c3N(C(=O)C3CC3)CC4)CC2)c1 | inactive
CCN(CC)S(=O)(=O)c1ccc2c(c1)nc(CN(C)C(=O)Nc1ccc(Cl)cc1)n2C | inactive
CSCCC(NS(=O)(=O)c1ccc2c(c1)oc(=O)n2C)C(=O)NCc1ccccc1 (stereo not given) | inactive
CCc1nnc(SCc2c(F)cccc2Cl)c2cc3sccc3n12 | inactive
Cc1ccc2c(=O)c(C(=O)c3ccc(Cl)cc3)cn(CC(=O)NC3CCCCC3)c2n1 | inactive
Cc1ccc(S(=O)(=O)n2nc(-c3ccc(Cl)cc3)nc2NCc2ccccc2)cc1 | inactive
Cc1ccc(C(=O)Nc2c(C(=O)NC(C)(C)C)oc3ccccc23)cc1 | inactive
COc1cccc(CNC(=O)Cn2c(=O)c3cccn3c3ccc(F)cc32)c1OC | inactive
Cc1cccc(Cn2c(CN3CCC(C(=O)NCc4ccccc4Cl)CC3)cc3ccccc32)c1 | inactive
O=C(CSc1n[nH]c(-c2ccccc2)n1)N1CCCCC1 | inactive
COCCNS(=O)(=O)c1cc(-c2nn3c(C)nnc3c3ccccc23)ccc1C | inactive
CCc1cccc(NC(=O)CCNS(=O)(=O)c2cccc3nonc23)c1 | inactive
Cc1cc2nc(-c3ccc(NC(=O)c4cc5ccccc5o4)cc3)oc2cc1C | inactive
COc1ccc(-c2onc(C)c2C)cc1S(=O)(=O)NCC1CCN(Cc2cccc(F)c2)CC1 | inactive
CCCSc1ncc(Cl)c(C(=O)Nc2sc3c(c2C(=O)NCCOC)CCCC3)n1 | inactive
Cc1ccc2c(=O)c(C(=O)c3ccc(F)cc3)cn(CC(=O)NC3CCCCC3)c2n1 | inactive
COc1ccc(CCNC(=O)CCCn2c(=O)c3ccccc3n(Cc3ccc(F)cc3Cl)c2=O)cc1OC | inactive
CCOc1cccc2c1N[C@@H](c1ccc(C(=O)O)cc1)[C@H]1CC=C[C@@H]21 | inactive
O=C(Nc1nnc(C2CC(=O)N(c3ccc(Cl)cc3)C2)s1)c1ccco1 (stereo not given) | inactive
CCCCCn1c(CCNC(=O)c2ccc(F)cc2)nc2ccccc21 | inactive
CCc1ccccc1NC(=O)Cc1ccc(NC(=O)N2CCCCc3ccccc32)cc1 | inactive
Cc1ccc(-c2nnc(Nc3ccc(OCC(N)=O)cc3)c3ccccc23)cc1S(=O)(=O)NCC1CCCO1 (stereo not given) | inactive
